Among all 5,500 compounds or so, about 2,000 (36%) were called active. About 18% were inconclusive and are not listed. This is one part of the list. Unmarked numbers belong to inactive results. Rule as the data show it: active = normalized growth mostly below about 0.91 (no sharp cut-off); inconclusive = no clear call, values can overlap the other calls; inactive = mostly above about 0.92.
Experiment: chemical genetic growth profiling, strain panel (AID 1159580);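 also: tested at 20 µM; growth read once vehicle control cultures reached saturation at 30 °C; 1 = growth at the plate median or of vehicle wells; lower values mean less growth of the strain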
Conditions: growth OD

Question: What does the source list for `CC(C)=CCc1c(O)cc2oc(C)cc(=O)c2c1O`?
Answer: normalized growth (S. cerevisiae deletion strains, locus YJR043C, strain POL32, active compounds read low): 0.847 (active); normalized growth (S. cerevisiae deletion strains, locus YJR066W, strain TOR1, active compounds read low): 0.941; normalized growth (S. cerevisiae deletion strains, locus YJR075W, strain HOC1, active compounds read low): 1.03; normalized growth (S. cerevisiae deletion strains, locus YKL009W, strain mrt4, active compounds read low): 0.974; normalized growth (S. cerevisiae deletion strains, locus YKL068W, active compounds read low): 0.982; normalized growth (S. cerevisiae deletion strains, locus YKL085W, strain MDH1 (second series), active compounds read low): 0.983; normalized growth (S. cerevisiae deletion strains, locus YKL085W, strain MDH1, active compounds read low): 0.983; normalized growth (S. cerevisiae deletion strains, locus YKL160W, strain elf1, active compounds read low): 0.963; normalized growth (S. cerevisiae deletion strains, locus YKL190W, strain CNB1, active compounds read low): 1; normalized growth (S. cerevisiae deletion strains, locus YKR001C, strain vps1, active compounds read low): 0.723 (active); normalized growth (S. cerevisiae deletion strains, locus YKR026C, strain gcn3, active compounds read low): 0.977; normalized growth (S. cerevisiae deletion strains, locus YKR091W, strain srl3, active compounds read low): 0.98; normalized growth (S. cerevisiae deletion strains, locus YLL001W, strain dnm1, active compounds read low): 0.964; normalized growth (S. cerevisiae deletion strains, locus YLL026W, active compounds read low): 0.981; normalized growth (S. cerevisiae deletion strains, locus YLL041C, strain sdh2, active compounds read low): 0.979; normalized growth (S. cerevisiae deletion strains, locus YLR027C, strain aat2, active compounds read low): 0.983; normalized growth (S. cerevisiae deletion strains, locus YLR039C, strain RIC1, active compounds read low): 0.834; normalized growth (S. cerevisiae deletion strains, locus YLR058C, strain SHM2, active compounds read low): 0.966; normalized growth (S. cerevisiae deletion strains, locus YLR102C, strain apc9, active compounds read low): 0.987; normalized growth (S. cerevisiae deletion strains, locus YLR113W, strain HOG1, active compounds read low): 0.854 (active); normalized growth (S. cerevisiae deletion strains, locus YLR221C, strain rsa3, active compounds read low): 0.95; normalized growth (S. cerevisiae deletion strains, locus YLR258W, strain gsy2, active compounds read low): 0.97; normalized growth (S. cerevisiae deletion strains, locus YLR262C, strain YPT6 (second series), active compounds read low): 0.781 (active); normalized growth (S. cerevisiae deletion strains, locus YLR268W, strain sec22, active compounds read low): 0.939; normalized growth (S. cerevisiae deletion strains, locus YLR320W, strain mms22, active compounds read low): 0.961; normalized growth (S. cerevisiae deletion strains, locus YLR330W, strain CHS5, active compounds read low): 0.937; normalized growth (S. cerevisiae deletion strains, locus YLR342W, strain FKS1, active compounds read low): 0.974; normalized growth (S. cerevisiae deletion strains, locus YLR357W, strain rsc2, active compounds read low): 0.913; normalized growth (S. cerevisiae deletion strains, locus YLR370C, strain arc18, active compounds read low): 0.996; normalized growth (S. cerevisiae deletion strains, locus YLR371W, strain rom2, active compounds read low): 0.957; normalized growth (S. cerevisiae deletion strains, locus YLR384C, strain iki3, active compounds read low): 0.976; normalized growth (S. cerevisiae deletion strains, locus YLR418C, strain cdc73, active compounds read low): 0.898; normalized growth (S. cerevisiae deletion strains, locus YML016C, strain PPZ1, active compounds read low): 0.997; normalized growth (S. cerevisiae deletion strains, locus YML032C, strain rad52, active compounds read low): 0.907; normalized growth (S. cerevisiae deletion strains, locus YML120C, strain ndi1, active compounds read low): 0.98; normalized growth (S. cerevisiae deletion strains, locus YML124C, strain tub3, active compounds read low): 0.985; normalized growth (S. cerevisiae deletion strains, locus YMR058W, strain fet3, active compounds read low): 0.946; normalized growth (S. cerevisiae deletion strains, locus YMR078C, strain ctf18, active compounds read low): 0.994; normalized growth (S. cerevisiae deletion strains, locus YMR125W, strain sto1, active compounds read low): 0.981; normalized growth (S. cerevisiae deletion strains, locus YMR129W, active compounds read low): 0.98; normalized growth (S. cerevisiae deletion strains, locus YMR205C, strain PFK2, active compounds read low): 0.954; normalized growth (S. cerevisiae deletion strains, locus YMR223W, strain ubp8, active compounds read low): 0.931; normalized growth (S. cerevisiae deletion strains, locus YMR231W, strain pep5, active compounds read low): 0.981; normalized growth (S. cerevisiae deletion strains, locus YMR263W, strain SAP30, active compounds read low): 0.992; normalized growth (S. cerevisiae deletion strains, locus YMR307W, strain GAS1, active compounds read low): 0.549 (active); normalized growth (S. cerevisiae deletion strains, locus YNL067W, strain RPL9B, active compounds read low): 1.01; normalized growth (S. cerevisiae deletion strains, locus YNL071W, strain lat1, active compounds read low): 0.975; normalized growth (S. cerevisiae deletion strains, locus YNL153C, strain GIM3, active compounds read low): 0.932; normalized growth (S. cerevisiae deletion strains, locus YNL183C, strain NPR1, active compounds read low): 0.91; normalized growth (S. cerevisiae deletion strains, locus YNL209W, strain ssb2, active compounds read low): 0.996; normalized growth (S. cerevisiae deletion strains, locus YNL233W, strain BNI4, active compounds read low): 0.926; normalized growth (S. cerevisiae deletion strains, locus YNL248C, strain rpa49, active compounds read low): 0.968; normalized growth (S. cerevisiae deletion strains, locus YNL250W, strain rad50, active compounds read low): 0.993; normalized growth (S. cerevisiae deletion strains, locus YNL271C, strain bni1, active compounds read low): 0.98; normalized growth (S. cerevisiae deletion strains, locus YNL298W, strain CLA4, active compounds read low): 0.954; normalized growth (S. cerevisiae deletion strains, locus YNL307C, strain MCK1, active compounds read low): 0.989; normalized growth (S. cerevisiae deletion strains, locus YNL322C, strain KRE1 (second series), active compounds read low): 0.964; normalized growth (S. cerevisiae deletion strains, locus YNR049C, strain mso1, active compounds read low): 0.964; normalized growth (S. cerevisiae deletion strains, locus YNR052C, strain pop2, active compounds read low): 1; normalized growth (S. cerevisiae deletion strains, locus YOL012C, strain htz1): 1.24; normalized growth (S. cerevisiae deletion strains, locus YOL147C, strain pex11, active compounds read low): 0.954; normalized growth (S. cerevisiae deletion strains, locus YOR001W, strain rrp6, active compounds read low): 0.981; normalized growth (S. cerevisiae deletion strains, locus YOR061W, strain CKA2, active compounds read low): 0.955; normalized growth (S. cerevisiae deletion strains, locus YOR069W, strain VPS5, active compounds read low): 0.987; normalized growth (S. cerevisiae deletion strains, locus YOR070C, strain gyp1, active compounds read low): 0.983; normalized growth (S. cerevisiae deletion strains, locus YOR080W, strain dia2, active compounds read low): 1; normalized growth (S. cerevisiae deletion strains, locus YOR083W, strain WHI5, active compounds read low): 0.947; normalized growth (S. cerevisiae deletion strains, locus YOR106W, strain vam3, active compounds read low): 0.934; normalized growth (S. cerevisiae deletion strains, locus YOR136W, strain idh2, active compounds read low): 0.979; normalized growth (S. cerevisiae deletion strains, locus YOR144C, strain elg1, active compounds read low): 0.965; normalized growth (S. cerevisiae deletion strains, locus YOR184W, strain ser1, active compounds read low): 0.829 (active); normalized growth (S. cerevisiae deletion strains, locus YOR231W, strain MKK1, active compounds read low): 0.958; normalized growth (S. cerevisiae deletion strains, locus YOR265W, strain rbl2, active compounds read low): 0.971; normalized growth (S. cerevisiae deletion strains, locus YOR270C, strain vph1, active compounds read low): 1.08; normalized growth (S. cerevisiae deletion strains, locus YOR290C, strain snf2, active compounds read low): 0.939; normalized growth (S. cerevisiae deletion strains, locus YOR316C, strain cot1, active compounds read low): 0.997; normalized growth (S. cerevisiae deletion strains, locus YPL051W, strain arl3, active compounds read low): 0.952; normalized growth (S. cerevisiae deletion strains, locus YPL055C, strain LGE1, active compounds read low): 0.945; normalized growth (S. cerevisiae deletion strains, locus YPL078C, strain atp4, active compounds read low): 0.966; normalized growth (S. cerevisiae deletion strains, locus YPL106C, strain sse1, active compounds read low): 0.978; normalized growth (S. cerevisiae deletion strains, locus YPL240C, strain hsp82, active compounds read low): 0.982; normalized growth (S. cerevisiae deletion strains, locus YPL256C, strain CLN2, active compounds read low): 1.01; normalized growth (S. cerevisiae deletion strains, locus YPR119W, strain clb2, active compounds read low): 0.995; normalized growth (S. cerevisiae deletion strains, locus YPR141C, strain kar3, active compounds read low): 1; normalized growth (S. cerevisiae deletion strains, locus YPR163C, strain tif3, active compounds read low): 0.975; normalized growth (S. cerevisiae deletion strains, locus YPR167C, strain met16, active compounds read low): 0.956; normalized growth (S. cerevisiae deletion strains, strain wtn01, active compounds read low): 0.891 (active); normalized growth (S. cerevisiae strains, strain wild type, active compounds read low): 0.922

Reference: PubChem BioAssay AID1159580 (chemical genetic matrix, 2015)
